# Compound activity deposited in PubChem BioAssay by National Center for Advancing Translational Sciences (NCATS).
# A549 viability: A549 cytotoxicity, counter-screen for Nrf2 inhibitors; hit rate 0.16% among 390,000; A549 ARE-Fluc cells, CellTiter-Fluor viability, 18-24 h; AID 504648; Potency, µM (series often up to 46 µM), for inactives: at the top dose activity change, negative = cytotoxicity, usual class: inhibitors; note: potency is the fitted concentration of half-maximal effect; % is set by controls: 0 for no effect and ±100 for the full control effect
#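 A549 ARE_Fluc cells in 5% FBS OPTI-MEM were exposed to compounds in concentration-response for 18-24 h at 37 deg C. Viability was read by CellTiter-Fluor fluorescence (Ex 405/Em 525) after 30 min, before the luciferase read.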
# Nrf2 ARE act: Nrf2 pathway activation | AREc32 ARE-luciferase reporter (MCF7-derived line), luminescence, 24 h | hit rate 0.31% among 410,000 | AID 624171 | Potency, µM (series often up to 46.1 µM), for the others: at the top dose activation, hits mostly activators; note: potency is the fitted concentration of half-maximal effect; % of control where 0% means no effect; nearly all actives have a fitted effect of over 65% in size
#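 Reporter line AREc32 (ARE-Fluc), seeded overnight in OPTI-MEM with 5% FBS; compound pin-transferred, 24 hr at 37 deg C, 5% CO2; luminescent read-out.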
# 12-LOX inh: blocks human arachidonate 12S-lipoxygenase. P18054. purified 12hLO, xylenol orange hydroperoxide absorbance. Potency, µM (titrated, usually from 108 µM), for inactives: at the top dose activity change, negative = inhibition, actives largely listed as inhibitors. hit rate 1.1% among 580,000. AID 1671190; note: potency is the fitted concentration of half-maximal effect; % is set by controls: 0 for no effect and ±100 for the full control effect
# Target sequence (P18054 whole entry, looked up): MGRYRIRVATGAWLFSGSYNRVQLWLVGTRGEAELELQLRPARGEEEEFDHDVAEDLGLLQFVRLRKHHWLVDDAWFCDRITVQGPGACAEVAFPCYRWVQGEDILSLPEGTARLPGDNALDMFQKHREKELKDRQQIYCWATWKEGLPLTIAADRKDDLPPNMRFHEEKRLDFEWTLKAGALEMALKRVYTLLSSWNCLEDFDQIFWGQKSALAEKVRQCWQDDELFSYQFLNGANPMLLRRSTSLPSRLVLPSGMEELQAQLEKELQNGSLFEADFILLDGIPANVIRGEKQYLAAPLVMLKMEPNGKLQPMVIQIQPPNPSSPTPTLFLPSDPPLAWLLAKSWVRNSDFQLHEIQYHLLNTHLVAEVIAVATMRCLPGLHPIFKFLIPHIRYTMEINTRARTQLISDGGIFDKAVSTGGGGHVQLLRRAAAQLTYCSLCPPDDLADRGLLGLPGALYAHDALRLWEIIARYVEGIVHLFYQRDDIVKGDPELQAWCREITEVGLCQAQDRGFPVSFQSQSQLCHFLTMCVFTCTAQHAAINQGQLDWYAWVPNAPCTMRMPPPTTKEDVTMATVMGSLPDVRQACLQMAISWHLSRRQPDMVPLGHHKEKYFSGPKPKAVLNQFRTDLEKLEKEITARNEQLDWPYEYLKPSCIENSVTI
#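 Hydroperoxide product was detected by ferrous iron/xylenol orange as the 573 to 405 nm absorbance ratio. Arachidonic acid at 40 uM (final) was turned over for 30 min at room temperature by 150 nM human 12hLO, pH 7.0 Hepes buffer, after 15 min compound preincubation.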
# Nrf2 block: inhibitors of Nrf2 signaling. hit rate 2.1% among 360,000. Potency, µM (titrated, usually from 46 µM), without a hit: at the top dose activity change, negative = inhibition, usual class: inhibitors. A549 ARE-Fluc reporter, luciferase luminescence, 18-24 h; note: potency is the fitted concentration of half-maximal effect; % is set by controls: 0 for no effect and ±100 for the full control effect; nearly all actives have a fitted effect of over 60% in size
#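 Cells were seeded and rested 2 h, then exposed to compounds for 18-24 h. CellTiter-Fluor was read first as a viability measure. BugLite was added 15 min before the final luminescent read of ARE-luciferase activity in A549 cells.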
# LDHA inh: blocks human lactate dehydrogenase A. P00338. purified LDHA, NADH/diaphorase-resazurin fluorescence; stronger effect = lower value. activity change, % (values are at about 110 or 230 µM). hit rate 0.15% among 480,000. AID 1347041; in the data active = activity change below about -30%; inconclusive = mostly about -25% to -30%;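 note: plate controls were DMSO wells for no effect and wells without enzyme for full effect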
#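 Human LDH5 (2 nM) was incubated with 0.06 mM NADH and 0.2 mM pyruvate for 5 min at room temperature in Tris pH 7.4. Remaining NADH was coupled through diaphorase/resazurin, and resorufin fluorescence was read at 0 and 20 min.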
# mIDH1 inhibitor: inhibitors of human mutant IDH1 R132H | O75874 | IDH1-R132H enzyme, NADPH consumption, diaphorase/resazurin fluorescence | Potency, µM (highest dose often 76.6 µM), inactives show at the highest dose activity change, negative = inhibition, most hits filed as inhibitors | hit rate 0.093% among 390,000; note: potency is the fitted concentration of half-maximal effect; % is set by controls: 0 for no effect and ±100 for the full control effect; nearly all actives have a fitted effect of over 65% in size
#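 IDH1-R132H (0.5 ug/mL) preincubated 30 min with compound, then NADPH (0.016 mM) and alpha-KG (2 mM) added; 80 min at RT, pH 7.5. Remaining NADPH coupled via diaphorase/resazurin to fluorescence (540/590 nm); concentration-response curves normalized to no-enzyme control.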
# An asterisk follows results filed as active; ? = inconclusive; . = not tested or not shown; ! = not confirmed by another sample; [ ] = dose if it differs, or a comment. Shown are actives, neighbours in structure and some others; about 2.7% of the full set was active somewhere. Unless noted, calls come from the whole dose curve; as a rule, active = well fitted curve in the direction sought with a large enough effect; inconclusive = small, poorly fitted or top-dose-only effect, or another doubt; inactive = no such curve, though single readings can be large; an effect the other way counts as inactive or inconclusive.
SMILES,A549 viability,Nrf2 ARE act,12-LOX inh,Nrf2 block,LDHA inh,mIDH1 inhibitor
Cc1cc(/C=C2\SC(=Nc3ccccc3)NC2=O)c(C)n1-c1ccc(S(N)(=O)=O)cc1,8.2µM*,4%,-13%,.,-4,-23%
Cc1nc2ccccc2cc1C(=O)O,10%,0%,7.9µM*!,3%,-6,2%
C/C(=N\NC(=O)c1cc2c(s1)CCC(C)C2)c1ccncc1 (stereo not given),-1%,6%,1.8µM*,-14%,-6,10%
CCSc1ccccc1C(=O)Nc1ccc([N+](=O)[O-])cc1OC,11%,1%,40µM*,-23%,-10,5%
CC(C)CCn1c(C2CC(=O)N(Cc3ccc(F)cc3)C2)nc2ccccc21 (stereo not given),.,.,6%,.,-16,.
Cc1ccc(N2CCN(C(=O)C3CCCN(c4ncnc5c4nc4n5CCCCC4)C3)CC2)c(C)c1 (stereo not given),11%,0%,4%,0%,2,0%
CN1CCC(N(C)CC(=O)Nc2ccc3c(c2)OC(F)(F)O3)CC1,1%,0%,?,-5%,-34*,-1%
Cc1c(C(=O)NCc2ccco2)oc2ccc(Br)cc12,0%,?,?,?,3,9%
CCN(CC)C(=O)c1ccc2c(c1)N(Cc1ccc(C(F)(F)F)cc1)C(=O)c1ccccc1S2,-2%,0%,?,12µM*,1,-20%
NC(=O)NC(=O)COC(=O)c1ccccc1Br,.,.,-16%,.,8,.
O=C(COc1ccc(F)cc1Cl)Nc1nc(-c2ccccn2)cs1,.,.,5%,.,.,.
CCCC1C2CN(C(C)C)CC=C2C(C#N)=C(N)C1(C#N)C#N (stereo not given),?,1%,?,6.5µM*,12,?
COc1ccc2c(Sc3ccc(C)cc3)c(C(=O)NCC(C)c3ccccc3)[nH]c2c1 (stereo not given),5%,-1%,-16%,?,3,13%
O=C(Oc1coc(CSc2nnc(NC(=O)c3cccs3)s2)cc1=O)c1ccccc1,-2%,0%,-16%,14%,-4,2%
COc1cccc(C2OCC(C)(C)n3c(-c4ccccc4)c4c(=O)n(C)c(=O)n(C)c4c32)c1O (stereo not given),.,.,11µM*,.,22,.
COc1ccc(NC(=O)c2cc(-c3ccc(F)cc3OC)n[nH]2)c(C)c1,.,-1%,8%,.,-8,.
CN(Cc1ccccc1)C(=O)c1cccc(Nc2cc(-c3ccccc3)ncn2)c1,.,.,-7%,.,-1,.
Cc1cc(=O)[nH]c(SCC(=O)c2ccc(O)c(O)c2)n1,-6%,2%,4.5µM*,-7%,3,-11%
CCCCOC(=O)COc1ccc(S(=O)(=O)c2ccc(OCC(=O)OCCCC)cc2)cc1,.,.,-6%,.,-1,.
Cc1ccc(S(=O)(=O)NCC(=O)NCc2ccncc2)cc1,1%,0%,29%,2%,-4,3%
CC1C(=O)Nc2ccc(-c3csc(NC4CCCC4)n3)cc21 (stereo not given),.,.,16µM*,.,-3,.
Cc1ccc(-n2c(C)cc(/C=C3\SC(=O)NC3=O)c2C)cc1,-19%,4%,0%,?,-1,4%
CCc1ccc(C(=O)Nc2ccc(OC)c(S(=O)(=O)N3CCCCC3)c2)cc1,-11%,6%,?,7.3µM*,0,-1%
O=C(NC1CCCCC1)C(c1ccc2ncccc2c1)N(Cc1ccccc1)C(=O)c1cccs1 (stereo not given),-26%,3%,-10%,18µM*,-4,-6%
Cc1nc2ccc(NS(=O)(=O)c3ccc(Br)cc3)cc2s1,0%,6%,?,15µM*,4,4%
N#CCN(C(=O)c1cccs1)C1CC1,.,.,?,.,0,.
